Experimental data from PubChem BioAssay (Tox21).
“And” between values parts separate entries of the source, which are not always exact repeats. Equal values may be shown once. Where a structure was tested more than once in an assay, its records may differ in their call. The source made the active and inactive calls. A call without a number means that no potency is given here. Unless noted, the call rests on the fitted dose curve; in most records, active means well fitted curve in the direction sought with a large enough effect in the repeat runs; inconclusive means weak or mixed curves; inactive means no such curve, though single readings can be large; an effect the other way counts as inactive or inconclusive.

Experiments:
[1] = qHTS assay to identify small molecule antagonists of the thyroid receptor (TR) signaling pathway - cell viability counter screen (AID 743064); further: nearly all actives have a fitted effect of over 50% in size; further: potency means the concentration at half of the fitted maximal effect
Summary of the method: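 Same-well viability check: GH3.TRE-Luc cells stimulated with 1 nM T3 alongside test compound for 23.5 h, followed by CellTiter-Fluor fluorescence.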

[2] = qHTS assay to identify small molecule antagonists of the thyroid receptor (TR) signaling pathway (AID 743065); further: series mostly up to about 70 µM; nearly all actives have a fitted effect of over 55% in size
Summary of the method: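 GH3.TRE-Luc rat pituitary cells carrying two TR response elements driving luciferase were plated for 4 h, given compound plus 1 nM T3 (final), and incubated 23.5 h at 37 C. ONE-Glo luminescence measured reporter inhibition; CellTiter-Fluor fluorescence tracked cytotoxicity.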

[3] = test system: thyroid hormone receptor (rat, GH3 cells); assay: qHTS assay to identify small molecule agonists of the thyroid receptor (TR) signaling pathway (AID 743066; calls by dose curve)
[4] = qHTS assay to identify small molecule antagonists of the estrogen receptor alpha (ER-alpha) signaling pathway - cell viability counter screen (AID 743074; calls by dose curve; further: nearly all actives have a fitted effect of over 45% in size)
[5] = qHTS assay to identify small molecule antagonists of the estrogen receptor alpha (ER-alpha) signaling pathway using the BG1 cell line - cell viability counter screen (AID 743081);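 further: compound given together with 17beta-estradiol as the ER stimulus; series mostly up to about 70 µM; nearly all actives have a fitted effect of over 45% in size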
[6] = target: Aromatase (Homo sapiens) (UniProt P11511); assay: qHTS assay to identify aromatase inhibitors (AID 743083); further: series mostly up to about 70 µM; nearly all actives have a fitted effect of over 55% in size
[7] = qHTS assay to identify aromatase inhibitors - cell viability counter screen (AID 743084);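 further: cells stimulated with testosterone during compound exposure; nearly all actives have a fitted effect of over 55% in size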; further: potency means the concentration at half of the fitted maximal effect
[8] = target: Aryl hydrocarbon receptor (Homo sapiens) (UniProt P35869); assay: qHTS assay to identify small molecule that activate the aryl hydrocarbon receptor (AhR) signaling pathway (AID 743085); further: nearly all actives have a fitted effect of over 15% in size; further: potency means the concentration at half of the fitted maximal effect;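 on activation: HG2L7.5c1 human HepG2 liver cells with stably integrated DRE-driven firefly reporter; series mostly up to about 70 µM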
Summary of the method: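 Reporter assay in engineered HepG2 line HG2L7.5c1, whose plasmid carries twenty dioxin responsive elements upstream of firefly luciferase. Treatment lasted 24 h at 37C; ONE-Glo luminescence gauged induction.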

[9] = qHTS assay to identify small molecule that activate the aryl hydrocarbon receptor (AhR) signaling pathway - cell viability counter screen (AID 743086);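 further: HepG2 liver cells carrying the AhR DRE luciferase reporter; series mostly up to about 70 µM; nearly all actives have a fitted effect of over 45% in size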
Summary of the method: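 HepG2-AhR-luc (HG2L7.5c1) cells, 4000/well, were preincubated 5 h at 37C, exposed to compound in qHTS format for 24 hr at 37C, then given CellTiter-Fluor for 30 min; viability was read as fluorescence in the reporter wells.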

[10] = qHTS assay to identify small molecule antagonists of the peroxisome proliferator-activated receptor gamma (PPARg) signaling pathway - cell viability counter screen (AID 743194); further: nearly all actives have a fitted effect of over 55% in size
Summary of the method: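 PPARg-UAS-bla HEK293H cells were plated, rested 5 h at 37 C, then treated with compounds plus rosiglitazone (50 nM final) for 17 h at 37 C; viability was then read by CellTiter-Glo luminescence after 30 min at room temperature.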

[11] = qHTS assay for small molecule agonists of the antioxidant response element (ARE) signaling pathway (AID 743202; active means well fitted activation curve with a large enough effect in the signal ratio in the repeat runs, not every such curve was filed as active; inconclusive means weak or mixed curves, or effect the other way; inactive means no such curve, though single readings can be large or run the other way; the % refers to the signal ratio; further: potency means the concentration at half of the fitted maximal effect)
Summary of the method: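 Steps: seed ARE-bla HepG2 cells (2,000/well); incubate 5 h at 37 C; add compounds by pin tool; incubate 16 h at 37 C; add FRET substrate; read fluorescence after 2 h at RT.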

[12] = qHTS assay for small molecule agonists of the antioxidant response element (ARE) signaling pathway - cell viability counter screen (AID 743203; calls by dose curve; further: nearly all actives have a fitted effect of over 55% in size)
Summary of the method: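 Cytotoxicity was tested in parallel with the ARE reporter screen. ARE-bla HepG2 cells were exposed to compounds for 16 hrs, and viability was taken from CellTiter-Glo luminescence.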

[13] = qHTS assay for small molecule activators of the heat shock response signaling pathway - cell viability counter screen (AID 743209); further: nearly all actives have a fitted effect of over 50% in size
Summary of the method: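 Cytotoxicity counter screen run in parallel with the HSE beta-lactamase reporter, using the same wells. HeLa HSE-bla cells received compound for 5 h at 37 C; ATP-based CellTiter-Glo luminescence was measured after 30 min at room temperature.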

[14] = qHTS assay for small molecule activators of the heat shock response signaling pathway (AID 743210; active means well fitted activation curve with a large enough effect in the signal ratio in the repeat runs, with a control signal flat, not every such curve was filed as active; inconclusive means weak or mixed curves; the % refers to the signal ratio;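 further: HeLa cells with beta-lactamase reporter driven by heat shock elements; series mostly up to about 63 µM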)
Summary of the method: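 Activation of heat shock element-controlled beta-lactamase expression is measured in HeLa cells by LiveBLAzer FRET fluorescence, with compound exposure lasting 5 h at 37 C and substrate loading 2.5 h at room temperature.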

[15] = target: Estrogen receptor (Homo sapiens) (UniProt P03372); assay: qHTS assay to identify small molecule antagonists of the estrogen receptor alpha (ER-alpha) signaling pathway (AID 743069; active means well fitted curve in the direction sought with a large enough effect in the signal ratio in the repeat runs, not every such curve was filed as active; inconclusive means weak or mixed curves, or effect the other way; inactive means no such curve, though single readings can be large or run the other way; the % refers to the signal ratio; further: potency means the concentration at half of the fitted maximal effect)
Summary of the method: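 Screening used a UAS-driven beta-lactamase reporter integrated into HEK293 cells expressing ER-alpha, stimulated with 17beta-estradiol alongside test compounds over 18 hr at 37C; signal came from LiveBLAzer B/G FRET fluorescence.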

[16] = target: Estrogen receptor (Homo sapiens) (UniProt P03372); assay: qHTS assay to identify small molecule agonists of the estrogen receptor alpha (ER-alpha) signaling pathway (AID 743075; calls by dose curve)
[17] = target: Estrogen receptor (Homo sapiens) (UniProt P03372); assay: qHTS assay to identify small molecule agonists of the estrogen receptor alpha (ER-alpha) signaling pathway using the BG1 cell line (AID 743079); further: nearly all actives have a fitted effect of over 20% in size
[18] = qHTS assay to identify small molecule antagonists of the estrogen receptor alpha (ER-alpha) signaling pathway using the BG1 cell line (AID 743080; calls by dose curve;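 further: BG1 cells stimulated with 17beta-estradiol alongside compound; series mostly up to about 70 µM; nearly all actives have a fitted effect of over 25% in size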)
Summary of the method: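 Readout is ONE-Glo luminescence, taken 30 min at room temperature after reagent addition, preceded by a CellTiter-Fluor viability read; BG1-Luc-4E2 cells had received compound and 17beta-estradiol for 21.5 h at 37 C.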

[19] = target: Peroxisome proliferator-activated receptor gamma (Homo sapiens) (UniProt P37231); assay: qHTS assay to identify small molecule agonists of the peroxisome proliferator-activated receptor gamma (PPARg) signaling pathway (AID 743094; active means well fitted activation curve with a large enough effect in the signal ratio in the repeat runs, not every such curve was filed as active; inconclusive means weak or mixed curves, or effect the other way; inactive means no such curve, though single readings can be large or run the other way; the % refers to the signal ratio)
Summary of the method: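 Cells from the PPARg UAS-bla HEK293H line are plated and incubated 5 h at 37C. Compounds in DMSO are pinned in and left 17 h at 37C. LiveBLAzer B/G substrate is then added for 1 h at room temperature before fluorescence is measured.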

[20] = target: Peroxisome proliferator-activated receptor gamma (Homo sapiens) (UniProt P37231); assay: qHTS assay to identify small molecule antagonists of the peroxisome proliferator-activated receptor gamma (PPARg) signaling pathway (AID 743191; calls by dose curve; further: nearly all actives have a fitted effect of over 30% in size; further: potency means the concentration at half of the fitted maximal effect)
Summary of the method: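 GeneBLAzer PPARg UAS-bla HEK293H cells carrying a UAS-driven beta-lactamase reporter were plated at 3000 cells/well, preincubated 5 h at 37C, then given compound for 17 h at 37C; LiveBLAzer B/G FRET substrate was read after 1 h at room temperature.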

Peroxisome proliferator-activated receptor gamma (Homo sapiens), sequence (P37231 whole entry, looked up): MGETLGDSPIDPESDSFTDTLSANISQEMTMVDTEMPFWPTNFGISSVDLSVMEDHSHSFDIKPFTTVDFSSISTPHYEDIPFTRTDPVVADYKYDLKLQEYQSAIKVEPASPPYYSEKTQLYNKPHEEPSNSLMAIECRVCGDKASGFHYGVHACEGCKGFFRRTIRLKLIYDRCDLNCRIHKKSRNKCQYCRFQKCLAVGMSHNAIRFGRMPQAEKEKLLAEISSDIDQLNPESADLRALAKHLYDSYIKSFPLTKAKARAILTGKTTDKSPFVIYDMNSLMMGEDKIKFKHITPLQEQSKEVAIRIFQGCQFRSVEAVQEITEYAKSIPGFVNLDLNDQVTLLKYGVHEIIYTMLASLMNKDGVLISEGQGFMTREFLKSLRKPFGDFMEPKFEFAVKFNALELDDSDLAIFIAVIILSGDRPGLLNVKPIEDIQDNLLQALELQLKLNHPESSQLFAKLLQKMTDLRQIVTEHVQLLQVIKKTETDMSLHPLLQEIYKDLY
Aromatase (Homo sapiens), sequence (P11511 whole entry, looked up): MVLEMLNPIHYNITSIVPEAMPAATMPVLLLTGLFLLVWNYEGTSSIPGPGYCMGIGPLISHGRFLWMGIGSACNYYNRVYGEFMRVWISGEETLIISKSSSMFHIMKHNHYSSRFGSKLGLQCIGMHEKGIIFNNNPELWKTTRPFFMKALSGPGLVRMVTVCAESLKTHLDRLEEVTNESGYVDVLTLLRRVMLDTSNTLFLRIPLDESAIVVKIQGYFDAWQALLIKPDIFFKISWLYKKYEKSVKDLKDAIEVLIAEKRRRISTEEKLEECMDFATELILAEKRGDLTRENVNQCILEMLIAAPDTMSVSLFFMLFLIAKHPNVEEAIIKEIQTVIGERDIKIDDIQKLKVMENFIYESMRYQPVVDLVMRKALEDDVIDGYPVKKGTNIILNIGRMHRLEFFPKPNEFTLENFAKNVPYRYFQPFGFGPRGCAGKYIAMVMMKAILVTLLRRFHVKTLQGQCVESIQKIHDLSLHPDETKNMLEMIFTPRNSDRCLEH
Estrogen receptor (Homo sapiens), sequence (P03372 whole entry, looked up): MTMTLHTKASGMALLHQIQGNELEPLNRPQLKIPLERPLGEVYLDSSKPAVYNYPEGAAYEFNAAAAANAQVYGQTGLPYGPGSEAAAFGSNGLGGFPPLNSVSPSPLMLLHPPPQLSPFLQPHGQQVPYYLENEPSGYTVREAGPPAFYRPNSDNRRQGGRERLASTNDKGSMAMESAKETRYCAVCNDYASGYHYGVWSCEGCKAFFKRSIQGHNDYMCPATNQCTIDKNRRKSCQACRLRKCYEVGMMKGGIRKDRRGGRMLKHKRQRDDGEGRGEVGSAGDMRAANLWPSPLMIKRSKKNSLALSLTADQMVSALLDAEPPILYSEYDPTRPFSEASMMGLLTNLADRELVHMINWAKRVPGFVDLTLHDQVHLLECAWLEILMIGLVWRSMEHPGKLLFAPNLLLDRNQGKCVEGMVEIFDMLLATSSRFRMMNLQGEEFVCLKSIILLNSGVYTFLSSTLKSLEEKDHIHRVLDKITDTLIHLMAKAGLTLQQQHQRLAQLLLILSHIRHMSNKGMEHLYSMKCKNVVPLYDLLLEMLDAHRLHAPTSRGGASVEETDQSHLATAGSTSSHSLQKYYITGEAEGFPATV
Aryl hydrocarbon receptor (Homo sapiens), sequence (P35869 whole entry, looked up): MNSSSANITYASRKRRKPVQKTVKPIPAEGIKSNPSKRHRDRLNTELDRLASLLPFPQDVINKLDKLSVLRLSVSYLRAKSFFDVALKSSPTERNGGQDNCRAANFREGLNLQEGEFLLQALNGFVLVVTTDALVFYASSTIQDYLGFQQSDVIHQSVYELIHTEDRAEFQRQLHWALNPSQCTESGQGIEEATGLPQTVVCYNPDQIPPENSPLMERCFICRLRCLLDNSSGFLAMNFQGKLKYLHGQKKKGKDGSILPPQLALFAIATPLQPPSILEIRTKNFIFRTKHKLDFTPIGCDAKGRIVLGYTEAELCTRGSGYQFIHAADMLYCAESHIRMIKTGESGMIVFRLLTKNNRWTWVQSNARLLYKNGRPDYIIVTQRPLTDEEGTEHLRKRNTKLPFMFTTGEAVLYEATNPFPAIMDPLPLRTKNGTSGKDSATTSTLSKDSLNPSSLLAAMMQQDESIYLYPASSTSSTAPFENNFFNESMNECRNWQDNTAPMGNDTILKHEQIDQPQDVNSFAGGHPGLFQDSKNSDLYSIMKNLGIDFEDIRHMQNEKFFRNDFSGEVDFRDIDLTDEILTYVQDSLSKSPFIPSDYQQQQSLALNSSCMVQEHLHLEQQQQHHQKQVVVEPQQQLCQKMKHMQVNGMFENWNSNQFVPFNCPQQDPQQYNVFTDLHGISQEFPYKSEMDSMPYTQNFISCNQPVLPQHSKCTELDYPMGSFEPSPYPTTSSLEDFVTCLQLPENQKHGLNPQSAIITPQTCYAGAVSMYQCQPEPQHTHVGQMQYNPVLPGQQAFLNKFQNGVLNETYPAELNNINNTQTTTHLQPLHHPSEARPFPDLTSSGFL

| SMILES | Potency [1] | Potency [2] | Potency [3] | outcome [4] | outcome [5] | Potency [6] | Potency [7] | Potency [8] | outcome [9] | outcome [10] | Potency [11] | Potency [12] | Potency [13] | Potency [14] | Potency [15] | outcome [16] | Potency [17] | outcome [18] | outcome [19] | Potency [20] |
| --- | --- | --- | --- | --- | --- | --- | --- | --- | --- | --- | --- | --- | --- | --- | --- | --- | --- | --- | --- | --- |
| Oc1ccc(Cl)cc1 | inactive | inactive | inactive | inactive | inactive | inactive | inactive | inactive | inactive | inactive | inactive | inactive | inactive | inactive | – | – | – | – | – | – |
| Cc1ccccc1N | inactive | inactive | inactive | inactive | inactive | inactive | inactive | inactive | inactive | inactive | inactive | inactive | inactive | inactive | – | – | – | – | – | – |
| N#CN=C(N)N | inactive | – | inactive | inactive | inactive | inactive | inactive | inactive | inactive | inactive | inactive | inactive | inactive | inactive | inactive | inactive | inactive | inactive | inactive | inactive |
| Nc1ccc(N)cc1 | inactive and 30.8 µM (active) | inactive | inactive | inactive | inactive | inactive | inactive and 54.7 µM (active) and 43.3 µM (active) | – | inactive | inactive | 8.67 µM (active) and 10.6 µM (active) | inactive | inactive | – | – | – | – | – | inactive | inactive |
| CCOC(=O)CC(SP(=O)(OC)OC)C(=O)OCC (centres undefined) | inactive | inactive | inactive | – | inactive | inactive | inactive | inactive | inactive | inactive | – | inactive | inactive | inactive | – | – | – | – | inactive | inactive |
| O=[N+]([O-])c1ccc(Cl)c(Cl)c1 | inactive | – | inactive | inactive | inactive | inactive | inactive | inactive | inactive | inactive | inactive | inactive | inactive | inactive | inactive | inactive | inactive | inactive | inactive | inactive |
| c1ccc2c(c1)CCCC2 | inactive | – | inactive | inactive | inactive | inactive | inactive | inactive | inactive | inactive | inactive | inactive | inactive | inactive | inactive | inactive | inactive | inactive | inactive | inactive |
| Oc1c(Br)cc(Br)cc1Br | inactive | – | inactive | inactive | inactive | inactive | inactive | inactive | inactive | inactive | 15.4 µM (active) | inactive | inactive | inactive | inactive and 61.8 µM [inconclusive] (active) | inactive | inactive | inactive | inactive | 43.7 µM (active) |
| CN1C(=O)CCS(=O)(=O)C1c1ccc(Cl)cc1 (centres undefined) | inactive | inactive | inactive | inactive | inactive | inactive | inactive | inactive | inactive | inactive | inactive | inactive | inactive | inactive | – | – | – | – | – | – |
| COP(=S)(OC)SCN1C(=O)c2ccccc2C1=O | inactive | inactive | inactive | inactive | inactive | inactive | inactive | inactive | inactive | inactive | inactive | inactive | inactive | inactive | – | – | – | – | inactive | inactive |
| OCCCCO | inactive | inactive | inactive | inactive | inactive | inactive | inactive | inactive | inactive | inactive | inactive | inactive | inactive | inactive | – | – | – | – | – | – |
| OCC(O)CCl (centres undefined) | inactive | – | inactive | inactive | inactive | inactive | inactive | inactive | inactive | inactive | inactive | inactive | inactive | inactive | inactive | inactive | inactive | inactive | inactive | inactive |
| COS(=O)(=O)OC | inactive | – | inactive | inactive | inactive | inactive | inactive | inactive | inactive | inactive | inactive | inactive | inactive | inactive | inactive | inactive | inactive | inactive | inactive | inactive |
| O=C(O)COc1ccccc1 | inactive | – | inactive | inactive | inactive | inactive | inactive | inactive | inactive | inactive | inactive | inactive | inactive | inactive | inactive | inactive | inactive | inactive | inactive | inactive |
| N#Cc1ccccn1 | inactive | – | inactive | inactive | inactive | inactive | inactive | inactive | inactive | inactive | inactive | inactive | inactive | – | inactive | inactive | inactive | inactive | inactive | inactive |
| CC12CC1(C)C(=O)N(c1cc(Cl)cc(Cl)c1)C2=O (centres undefined) | inactive | inactive | inactive | inactive | inactive | inactive | inactive | 27.2 µM (active) and inactive | inactive | inactive | – | inactive | inactive | inactive | – | – | – | – | inactive | – |
| CCSC(=O)N1CCCCCC1 | inactive | – | inactive | inactive | inactive | inactive | inactive | inactive | inactive | inactive | inactive | inactive | inactive | inactive | inactive | inactive | inactive | inactive | inactive | inactive |
